Experimental data as given in PubChem BioAssay.
Records with an inconclusive call do not appear. Calls of active or inactive are those of the source.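 Rule for the calls, unless noted: active = percent response above a set limit, the screen-wide mean plus 3 SD (cut at about 130% in these data); inactive = the rest.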

Columns and labels:
[1] = rapamycin-like changes in RPL19A-GFP expression – cell-based, S. cerevisiae, multiplex flow cytometry, primary screen (AID 1862; in the data active = percent of DMSO control GFP below about 86%;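 note: lower values mimic rapamycin by blocking the RPL19A rise seen in DMSO cells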); details: S. cerevisiae RPL19A-GFP strain, flow cytometry fluorescence, 3 h; at 10 µM; stronger effect = lower value
[2] = TOR pathway GLN3 branch reporter MEP2-GFP changes – S. cerevisiae, multiplex flow cytometry, primary screen (AID 1867;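 active = GFP response, as percent of the DMSO control, above the screen-wide mean plus 3 SD, about 139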;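 note: median GFP channel fluorescence of barcode-gated MEP2-GFP cells measured by flow cytometry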); details: S. cerevisiae MEP2-GFP strain, 3 h, at 10 µM, stronger effect = higher value, 100% means same as DMSO wells
[3] = TOR pathway RTG branch CIT2 reporter changes – S. cerevisiae, GFP fusion, multiplex flow cytometry, primary screen (AID 1870);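 note: barcoded CIT2-GFP strain pooled with four other GFP strains with rapamycin as positive control; median GFP fluorescence per well over plate mean of DMSO wells so 100% = DMSO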; details: S. cerevisiae CIT2-GFP expression, 3 h, at 10 µM, stronger effect = higher value
[4] = TOR pathway LAP4-GFP level changes – S. cerevisiae, multiplex flow cytometry, primary screen (AID 1873;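 active = GFP signal, as percent of the solvent control, above the screen mean plus 3 SD, about 149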); details: S. cerevisiae LAP4-GFP expression, 3 h, at 10 µM, stronger effect = higher value
[5] = yeast AGP1-GFP level changes, GLN3 branch – cell-based, multiplex flow cytometry, S. cerevisiae, primary screen (AID 1887;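 active = GFP signal above the screen-wide mean plus 3 SD, that is over about 124.5% of the solvent control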;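 note: AGP1-GFP fusion strain of S. cerevisiae within a five-strain barcoded multiplex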); details: 3 h, at 10 µM, stronger effect = higher value
[6] = reduced mouse 2C T cell binding to pMHC/ICAM-1 vesicles – MLPCN validation set, flow cytometry, LFA-1/ICAM-1 modulator project, pilot screen (AID 2523;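 active = response below a set limit, under 55% cells CD8-positive and vesicle-bound, and CD8 cells' 90th-percentile brightness under 279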;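 for vesicle binding response: mean PE anti-B7-1 fluorescence of CD8+ cells relative to row control; 100% = QL9-loaded vesicles with DMSO vehicle in the same plate row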); details: 2C mouse CD8+ T cells, at 7 µM, stronger effect = lower value; double positive events: measured here: CD8+/vesicle+ event percentage
[7] = target: Integrin beta-1 (Homo sapiens) + Integrin alpha-4 (Homo sapiens) (UniProt P13612+P05556); assay: alpha4beta1 integrin LIBS antibody binding reduction – U937 cells, HUTS-21 mAb, flow cytometry, validation set, VLA-4 allosteric modulator project, pilot screen (AID 2674;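 active = inhibition above 50%, about 3 SD of the validation set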;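 note: antibody binding induced by the VLA-4 ligand LDV present at three times its Kd; 0% = LDV ligand with antibody and no compound and 100% = antibody without LDV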); details: HUTS-21 LIBS mAb binding, at 6.7 µM, stronger effect = higher value, binding induced by LDV ligand
Sequence of Integrin beta-1 (Homo sapiens) + Integrin alpha-4 (Homo sapiens) (P05556 whole entry, looked up): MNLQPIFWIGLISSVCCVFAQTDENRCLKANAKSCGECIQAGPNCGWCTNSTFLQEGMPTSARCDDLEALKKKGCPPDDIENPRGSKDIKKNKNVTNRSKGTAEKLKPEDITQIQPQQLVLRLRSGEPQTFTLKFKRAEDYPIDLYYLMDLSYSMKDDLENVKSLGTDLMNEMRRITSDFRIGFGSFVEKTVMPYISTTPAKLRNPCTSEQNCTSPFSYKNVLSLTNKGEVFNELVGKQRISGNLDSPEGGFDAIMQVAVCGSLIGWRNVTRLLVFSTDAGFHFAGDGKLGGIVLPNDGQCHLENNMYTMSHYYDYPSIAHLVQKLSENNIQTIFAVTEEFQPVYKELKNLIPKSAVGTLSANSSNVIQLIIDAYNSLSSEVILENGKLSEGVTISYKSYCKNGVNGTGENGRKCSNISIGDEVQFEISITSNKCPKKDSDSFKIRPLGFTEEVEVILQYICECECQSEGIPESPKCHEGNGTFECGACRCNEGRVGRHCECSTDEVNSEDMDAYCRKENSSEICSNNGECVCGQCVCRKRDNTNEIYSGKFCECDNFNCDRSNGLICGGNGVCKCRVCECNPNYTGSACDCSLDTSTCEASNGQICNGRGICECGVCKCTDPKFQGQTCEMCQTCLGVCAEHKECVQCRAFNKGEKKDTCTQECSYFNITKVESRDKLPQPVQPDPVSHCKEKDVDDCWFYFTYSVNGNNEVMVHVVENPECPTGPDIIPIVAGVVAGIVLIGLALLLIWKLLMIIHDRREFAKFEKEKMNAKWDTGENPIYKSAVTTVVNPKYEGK
Sequence of Integrin beta-1 (Homo sapiens) + Integrin alpha-4 (Homo sapiens) (P13612 whole entry, looked up): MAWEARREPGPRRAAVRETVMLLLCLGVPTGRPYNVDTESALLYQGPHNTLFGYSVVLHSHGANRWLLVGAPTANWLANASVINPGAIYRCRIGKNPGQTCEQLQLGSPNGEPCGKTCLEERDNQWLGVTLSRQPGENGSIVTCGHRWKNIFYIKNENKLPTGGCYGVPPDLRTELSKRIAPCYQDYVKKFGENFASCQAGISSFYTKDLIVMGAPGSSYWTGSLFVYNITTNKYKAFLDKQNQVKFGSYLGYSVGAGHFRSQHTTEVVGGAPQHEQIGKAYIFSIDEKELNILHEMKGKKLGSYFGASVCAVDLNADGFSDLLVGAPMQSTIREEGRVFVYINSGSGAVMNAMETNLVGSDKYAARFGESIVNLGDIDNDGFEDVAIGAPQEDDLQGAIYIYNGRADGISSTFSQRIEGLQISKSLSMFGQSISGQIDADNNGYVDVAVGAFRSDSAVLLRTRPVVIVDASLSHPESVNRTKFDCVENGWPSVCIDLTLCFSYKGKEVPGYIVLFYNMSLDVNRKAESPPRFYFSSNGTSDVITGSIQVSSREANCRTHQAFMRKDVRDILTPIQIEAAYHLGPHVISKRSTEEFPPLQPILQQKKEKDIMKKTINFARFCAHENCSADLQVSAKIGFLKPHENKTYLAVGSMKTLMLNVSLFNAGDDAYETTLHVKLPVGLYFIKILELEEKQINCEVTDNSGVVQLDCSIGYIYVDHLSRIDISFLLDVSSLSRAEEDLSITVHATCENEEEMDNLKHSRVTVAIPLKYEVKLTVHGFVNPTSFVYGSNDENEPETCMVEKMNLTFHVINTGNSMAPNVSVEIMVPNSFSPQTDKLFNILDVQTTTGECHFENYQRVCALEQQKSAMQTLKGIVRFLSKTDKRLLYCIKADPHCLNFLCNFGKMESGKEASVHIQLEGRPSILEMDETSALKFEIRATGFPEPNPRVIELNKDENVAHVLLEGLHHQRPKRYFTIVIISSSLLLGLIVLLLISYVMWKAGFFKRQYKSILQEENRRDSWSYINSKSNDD

[8] = calorie-restriction mimetic ROS inhibitors, yeast – validation compound set, pilot screen (AID 2706;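 active = superoxide response below 65% of plate, a cut near 3 SD across the whole screen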;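 note: yeast exposed to compound for one week at 30 degrees C before staining; 100% = mean of all compound wells on the same plate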); details: S. cerevisiae aging, superoxide DHE fluorescence; at 10 µM; stronger effect = lower value
[9] = target: Beta-adrenergic receptor kinase 1 (Homo sapiens) (UniProt P25098); assay: GRK2 binders displacing RNA aptamer, biochemical, validation, human GRK2, bead flow cytometry (AID 488806;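 active = aptamer binding inhibition above 30%, about 3 SD of noise from non-fluorescent compounds; inactive = inhibition at or below 30%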); details: bead-bound GRK2, FAM-aptamer displacement, at 10 µM, stronger effect = higher value
Sequence of Beta-adrenergic receptor kinase 1 (Homo sapiens) (P25098 whole entry, looked up): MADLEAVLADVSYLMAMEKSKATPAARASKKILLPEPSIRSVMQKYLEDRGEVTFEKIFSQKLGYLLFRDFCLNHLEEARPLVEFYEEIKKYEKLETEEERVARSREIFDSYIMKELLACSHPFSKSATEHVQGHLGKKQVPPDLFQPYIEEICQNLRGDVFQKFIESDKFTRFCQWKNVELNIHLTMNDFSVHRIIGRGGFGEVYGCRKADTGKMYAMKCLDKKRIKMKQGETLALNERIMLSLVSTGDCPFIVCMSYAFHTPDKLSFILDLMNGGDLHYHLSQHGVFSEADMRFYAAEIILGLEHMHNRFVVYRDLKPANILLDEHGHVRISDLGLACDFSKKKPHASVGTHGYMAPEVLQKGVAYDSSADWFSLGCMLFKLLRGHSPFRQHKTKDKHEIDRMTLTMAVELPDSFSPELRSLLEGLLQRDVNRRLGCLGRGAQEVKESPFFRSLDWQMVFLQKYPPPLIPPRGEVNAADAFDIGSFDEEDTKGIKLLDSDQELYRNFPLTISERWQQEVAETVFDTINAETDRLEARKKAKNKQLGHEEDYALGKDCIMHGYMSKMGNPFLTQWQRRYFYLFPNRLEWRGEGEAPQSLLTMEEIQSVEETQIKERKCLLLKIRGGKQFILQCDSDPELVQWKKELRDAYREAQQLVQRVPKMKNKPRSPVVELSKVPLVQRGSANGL

[10] = target: Beta-2 adrenergic receptor (Homo sapiens) (UniProt P07550); assay: agonist-induced loss of surface beta2AR – cell-based, FAP fluorogen, flow cytometry, validation set, pilot screen (AID 504459;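 active = percent response above 42, roughly 3 SD of non-fluorescent test compounds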;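 note: agonist-driven loss of surface beta2AR via internalization measured by FAP dye flow cytometry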); details: Am2.2-beta2AR cells, at 10 µM, stronger effect = higher value
Sequence of Beta-2 adrenergic receptor (Homo sapiens) (P07550 whole entry, looked up): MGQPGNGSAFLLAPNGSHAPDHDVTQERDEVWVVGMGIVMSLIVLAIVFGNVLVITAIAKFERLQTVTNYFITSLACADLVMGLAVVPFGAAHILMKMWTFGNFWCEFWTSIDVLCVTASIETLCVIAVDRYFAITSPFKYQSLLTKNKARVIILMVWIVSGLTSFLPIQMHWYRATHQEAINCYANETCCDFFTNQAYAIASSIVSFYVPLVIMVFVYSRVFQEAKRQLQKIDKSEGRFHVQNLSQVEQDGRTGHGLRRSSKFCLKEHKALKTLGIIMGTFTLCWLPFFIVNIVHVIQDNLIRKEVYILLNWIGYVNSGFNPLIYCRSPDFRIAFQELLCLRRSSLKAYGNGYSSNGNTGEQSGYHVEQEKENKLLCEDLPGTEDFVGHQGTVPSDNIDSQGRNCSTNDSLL

[11] = target: AP-2 complex subunit beta (Homo sapiens) (UniProt P63010); assay: beta-arrestin/AP2 interaction blockers – biochemical, validation set, GST-AP2 beads, flow cytometry, pilot screen (AID 504541;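 active = inhibition above 54%, about 3 SD of non-fluorescent compounds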;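 note: AP2 carries R879A mutation and is captured from E. coli lysate; bead-bound FITC arrestin peptide fluorescence measuring arrestin peptide binding to AP2; 0% = DMSO wells and 100% = excess unlabeled arrestin peptide control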); details: FITC arrestin peptide, at 10 µM, stronger effect = higher value, AP2 beta2 appendage fragment, R879A mutant
Sequence of AP-2 complex subunit beta (Homo sapiens) (P63010 whole entry, looked up, the tested form may be a part, one chain of several): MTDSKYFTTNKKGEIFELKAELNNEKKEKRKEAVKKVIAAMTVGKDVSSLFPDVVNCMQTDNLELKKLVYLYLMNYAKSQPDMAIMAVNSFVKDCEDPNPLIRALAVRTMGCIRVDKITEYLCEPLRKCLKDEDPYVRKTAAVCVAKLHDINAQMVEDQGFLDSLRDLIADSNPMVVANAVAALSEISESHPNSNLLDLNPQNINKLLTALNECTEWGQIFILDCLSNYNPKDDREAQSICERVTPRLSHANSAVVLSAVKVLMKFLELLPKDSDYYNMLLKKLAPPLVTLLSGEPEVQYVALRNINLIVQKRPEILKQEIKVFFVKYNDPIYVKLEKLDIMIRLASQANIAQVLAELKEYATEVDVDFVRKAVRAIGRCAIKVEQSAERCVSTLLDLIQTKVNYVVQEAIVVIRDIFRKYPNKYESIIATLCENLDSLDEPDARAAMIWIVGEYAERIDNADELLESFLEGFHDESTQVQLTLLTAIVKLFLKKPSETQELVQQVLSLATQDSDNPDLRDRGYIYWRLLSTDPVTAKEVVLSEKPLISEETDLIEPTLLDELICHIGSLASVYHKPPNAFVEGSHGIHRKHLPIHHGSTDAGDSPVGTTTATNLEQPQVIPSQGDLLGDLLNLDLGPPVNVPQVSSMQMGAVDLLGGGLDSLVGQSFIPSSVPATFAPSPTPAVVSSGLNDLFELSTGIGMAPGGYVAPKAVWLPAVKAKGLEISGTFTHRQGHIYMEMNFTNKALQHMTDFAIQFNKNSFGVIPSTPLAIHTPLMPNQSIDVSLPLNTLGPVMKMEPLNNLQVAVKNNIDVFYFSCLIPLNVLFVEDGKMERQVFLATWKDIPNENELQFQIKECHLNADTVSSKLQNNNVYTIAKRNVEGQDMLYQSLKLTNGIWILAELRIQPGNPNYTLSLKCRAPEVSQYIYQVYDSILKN

[12] = cytosolic pH regulators acting via V-ATPase – S. cerevisiae, pHLuorin, HTS validation (AID 504600; in the data active = response above about 15%;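 note: plate controls were DMSO for no effect and reference compound for full effect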); details: V-ATPase proton transport, at 10 µM, stronger effect = higher value
[13] = test system: anti-desmoglein-3 scFv antibody binding to human DSG3; assay: blockers of pathogenic pemphigus antibody–desmoglein-3 binding – biochemical, validation compound set, bead-based, flow cytometry, pilot screen (AID 588368;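 active = binding below the plate cutoff, the plate median minus 3 SD, with a reading above zero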;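 note: signal is the median channel fluorescence of bead-bound GFP antibody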); details: Protein G beads, DSG3-Fc, scFv-GFP binding, at 10 µM, stronger effect = lower value
[14] = Nile Red efflux blockade in pump-expressing yeast – validation compound set, multiplex, phenotypic, pilot screen (AID 588506;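 active = efflux inhibition above 0.42, the validation set average plus 4 SD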;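 note: Nile Red retained in cells so higher fluorescence means more efflux inhibition; 0 = negative control wells and 1 = enniatin B 25 µM full block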); details: S. cerevisiae pump-expressing triplex, Nile Red efflux flow cytometry; at 10 µM; stronger effect = higher value; the pumps come from Candida albicans
[15] = target: ATP-binding cassette sub-family B member 6 (Homo sapiens) (UniProt Q9NP58); assay: blockers of ABCB6-driven porphyrin uptake – K562-ABCB6 cells, flow cytometry, validation set, pilot screen (AID 588550;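 active = inhibition above the screen-wide mean plus 3 SD, about 51%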;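 note: 0% = DMSO wells and 100% = benzethonium chloride 70 µM positive control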); details: K562-ABCB6 porphyrin accumulation, 1 h, at 10 µM, stronger effect = higher value
Sequence of ATP-binding cassette sub-family B member 6 (Homo sapiens) (Q9NP58 whole entry, looked up): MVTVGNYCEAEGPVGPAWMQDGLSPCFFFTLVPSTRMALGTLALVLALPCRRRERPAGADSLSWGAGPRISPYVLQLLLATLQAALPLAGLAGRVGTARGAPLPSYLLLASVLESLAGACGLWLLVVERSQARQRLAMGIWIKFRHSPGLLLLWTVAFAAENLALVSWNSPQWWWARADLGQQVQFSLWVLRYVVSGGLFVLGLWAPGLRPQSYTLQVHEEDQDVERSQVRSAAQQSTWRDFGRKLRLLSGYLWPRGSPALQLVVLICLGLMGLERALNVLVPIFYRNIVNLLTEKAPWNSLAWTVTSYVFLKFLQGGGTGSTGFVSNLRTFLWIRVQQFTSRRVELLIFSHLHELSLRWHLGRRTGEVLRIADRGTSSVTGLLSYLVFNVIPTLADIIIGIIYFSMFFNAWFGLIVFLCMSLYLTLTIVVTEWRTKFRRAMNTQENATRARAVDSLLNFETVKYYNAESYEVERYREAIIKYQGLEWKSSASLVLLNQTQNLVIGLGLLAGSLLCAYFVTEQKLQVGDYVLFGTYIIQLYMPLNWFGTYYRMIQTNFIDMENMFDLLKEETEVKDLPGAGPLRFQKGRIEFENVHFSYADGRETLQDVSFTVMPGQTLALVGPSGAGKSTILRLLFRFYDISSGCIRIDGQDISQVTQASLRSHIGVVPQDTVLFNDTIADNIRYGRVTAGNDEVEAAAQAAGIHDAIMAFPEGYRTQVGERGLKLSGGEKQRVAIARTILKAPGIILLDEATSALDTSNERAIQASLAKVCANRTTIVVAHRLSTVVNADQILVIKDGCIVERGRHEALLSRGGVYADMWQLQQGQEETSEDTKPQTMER

[16] = AML differentiation inducers, ER-HoxA9 marrow cells – cell-based, GFP/MAC1 double positive, flow cytometry, validation set, primary screen (AID 588685;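 active = differentiation response of at least 50%, scaled between solvent and reference control, from cells with both markers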;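 note: compound exposure lasts four days before antibody staining and flow analysis; 0% = DMSO wells and 100% = 5 µM fulvestrant positive control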); details: stronger effect = higher value, normalized: vehicle 0, fulvestrant 100

Row | SMILES | percent of DMSO control GFP [1] | GFP response vs DMSO [2] | percent response of DMSO control [3] | GFP response vs DMSO [4] | GFP response, % of DMSO [5] | double positive events [6] | vesicle binding response [6] | inhibition [7] | superoxide response (% of plate) [8] | aptamer binding inhibition [9] | response [10] | inhibition [11] | response [12] | binding (% of control) [13] | efflux inhibition (fraction of control) [14] | inhibition [15] | differentiation response [16]
1 | Cn1cc(CN2CCC(C(=O)N3CCCCC3)CC2)c(-c2ccccc2F)n1 | 95.9% (inactive) | 137% (inactive) | 104% (inactive) | 85.8% (inactive) | 94.2% (inactive) | 63.2% | 131% (inactive) | 5.49% (inactive) | 92.8% (inactive) | 4% (inactive) | -5.43% (inactive) | 0.65% (inactive) | -1.21% (inactive) | 104% (inactive) | -0.02 (inactive) | 16% (inactive) | 0% (inactive)
2 | COc1ccc2c(c1)C=CC1(O2)N(CCO)c2ccccc2C1(C)C (stereo not drawn) | 98.2% (inactive) | 111% (inactive) | 104% (inactive) | 124% (inactive) | 117% (inactive) | 62.1% | 212% (inactive) | -55.6% (inactive) | 108% (inactive) | 6% (inactive) | 43.9% (active) | 13.6% (inactive) | 7.05% (inactive) | 99.2% (inactive) | 0.04 (inactive) | -25% (inactive) | -1.05% (inactive)
3 | O=C(CCC1CCCN(C(=O)c2ccsc2)C1)NCc1ccc(F)c(F)c1 (stereo not drawn) | 99% (inactive) | 103% (inactive) | 94.2% (inactive) | 103% (inactive) | 98.9% (inactive) | 62.4% | 183% (inactive) | -9.79% (inactive) | 102% (inactive) | -2% (inactive) | -9.44% (inactive) | -6.99% (inactive) | 1.61% (inactive) | 104% (inactive) | 0.08 (inactive) | -8% (inactive) | 8.06% (inactive)
4 | CC(=O)OC[C@H]1O[C@@H](Sc2cccc3cccnc23)[C@H](OC(C)=O)[C@@H](OC(C)=O)[C@H]1OC(C)=O | 98.9% (inactive) | 99.6% (inactive) | 99% (inactive) | 117% (inactive) | 94.6% (inactive) | 62.5% | 187% (inactive) | -5.38% (inactive) | 105% (inactive) | 4% (inactive) | -27.5% (inactive) | -0.13% (inactive) | 0.07% (inactive) | 104% (inactive) | 0.04 (inactive) | -2% (inactive) | -5.97% (inactive)
5 | Cc1cn([C@H]2C=C[C@@H](CO)O2)c(=O)[nH]c1=O | 101% (inactive) | 104% (inactive) | 94.2% (inactive) | 92% (inactive) | 93.5% (inactive) | 65.8% | 705% (inactive) | 16.1% (inactive) | 94.6% (inactive) | 3% (inactive) | -6.71% (inactive) | -12% (inactive) | 3.71% (inactive) | 101% (inactive) | 0.02 (inactive) | 3% (inactive) | 1.22% (inactive)
6 | O=C(OCC(O)C(O)COC(=O)c1ccccc1)c1ccccc1 (stereo not drawn) | 102% (inactive) | 105% (inactive) | 105% (inactive) | 106% (inactive) | 107% (inactive) | 58.5% | 102% (inactive) | -10.5% (inactive) | 105% (inactive) | -1% (inactive) | -4.55% (inactive) | 2.63% (inactive) | -5% (inactive) | 97.7% (inactive) | 0.17 (inactive) | 2% (inactive) | -16.3% (inactive)
7 | O=c1cc(CN2CCN(c3cccc(Cl)c3)CC2)c2cc(O)c(-c3ccccc3)cc2o1 | 93% (inactive) | 133% (inactive) | 102% (inactive) | 83.1% (inactive) | 92.8% (inactive) | 69.1% | 265% (inactive) | 0.64% (inactive) | 113% (inactive) | 0% (inactive) | 6.6% (inactive) | -0.51% (inactive) | -1.13% (inactive) | 97.8% (inactive) | -0.02 (inactive) | 11% (inactive) | -12.3% (inactive)
8 | Cc1ccc2c(c1C)NC(C(=O)O)C1CC=CC21 (stereo not drawn) | 102% (inactive) | 97.4% (inactive) | 105% (inactive) | 73.5% (inactive) | 88.5% (inactive) | 60.4% | 121% (inactive) | -70% (inactive) | 101% (inactive) | 34% (active) | 62.2% (active) | 11% (inactive) | 2.2% (inactive) | 96.8% (inactive) | 0.15 (inactive) | -4% (inactive) | -4% (inactive)
9 | Cc1cccc(NC(=O)c2cc3ccccc3o2)c1 | 94.6% (inactive) | 115% (inactive) | 112% (inactive) | 90.8% (inactive) | 86.3% (inactive) | 69.2% | 162% (inactive) | 5.49% (inactive) | 90.5% (inactive) | 2% (inactive) | -1.7% (inactive) | 1.31% (inactive) | -0.5% (inactive) | 102% (inactive) | -0.24 (inactive) | 17% (inactive) | 3.28% (inactive)
